Reference: the supplement of paper PMC8285479
Counter-ions that a name gives are not always drawn. ± gives the standard deviation of the averaged measurements. Whole data set: some 1,900 compounds, median “normalised cell viability (NPI; 0 = phenylarsine oxide control, 1 = DMSO control)” near 1, cut for the lowest 2% near 0.039. Only a selection was taken, and the lowest values are over-represented in it overall.

Tested on: NCI-H1944
Assay: normalised cell viability (NPI; 0 = phenylarsine oxide control, 1 = DMSO control) (fraction of DMSO control); NCI-H1944 is a non-small cell lung cancer line; higher = more viable cells (less compound toxicity)
Settings: 6 days
[1] = glucocorticoid arm: hydrocortisone 2.75 uM co-treatment, compound 1 µM
[2] = glucocorticoid arm: hydrocortisone 2.75 uM co-treatment, compound 5 µM
[3] = glucocorticoid arm: hydrocortisone 2.75 uM pre-treated 2 days and continued, compound 1 µM
[4] = glucocorticoid arm: hydrocortisone 2.75 uM pre-treated 2 days and continued, compound 5 µM
[5] = glucocorticoid arm: vehicle, compound 1 µM
[6] = glucocorticoid arm: vehicle, compound 5 µM
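Also: CTB read-out in 384-well plates, triplicate wells, NPI normalised per plate against 1 µM phenylarsine oxide (0) and 0.1% DMSO (1) controls.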

Row | SMILES | normalised cell viability [1] | normalised cell viability [2] | normalised cell viability [3] | normalised cell viability [4] | normalised cell viability [5] | normalised cell viability [6]
1 | CO[C@H]1C(=O)[C@]2(C)[C@@H](OC)C[C@H]3OC[C@@]3(OC(C)=O)[C@H]2[C@H](OC(=O)c2ccccc2)[C@]2(O)C[C@H](OC(=O)[C@H](O)[C@@H](NC(=O)OC(C)(C)C)c3ccccc3)C(C)=C1C2(C)C [Cabazitaxel] | 0.191 ± 0.012 | 1.05 ± 0.021 | 0.468 ± 0.0065 | 1.05 ± 0.015 | 0.0505 ± 0.01 | 1.007 ± 0.0058
2 | CC(=O)O[C@@]12CO[C@@H]1C[C@H](O)[C@@]1(C)C(=O)[C@H](O)C3=C(C)[C@@H](OC(=O)[C@H](O)[C@@H](NC(=O)OC(C)(C)C)c4ccccc4)C[C@@](O)([C@@H](OC(=O)c4ccccc4)[C@H]21)C3(C)C [Docetaxel] | 0.159 ± 0.0035 | 0.163 ± 0.0095 | 0.462 ± 0.023 | 0.518 ± 0.015 | 0.049 ± 0.0034 | 0.0428 ± 0.0097
3 | CC(=O)O[C@H]1C(=O)[C@@]2(C)[C@H]([C@H](OC(=O)c3ccccc3)[C@]3(O)C[C@H](OC(=O)[C@H](O)[C@@H](NC(=O)c4ccccc4)c4ccccc4)C(C)=C1C3(C)C)[C@]1(OC(C)=O)CO[C@@H]1C[C@@H]2O [Taxol] | 0.122 ± 0.012 | 0.117 ± 0.015 | 0.8513 ± 0.0064 | 0.802 ± 0.051 | 0.0515 ± 0.0084 | 0.0382 ± 0.0051
4 | CC(=O)O[C@H]1C(=O)[C@@]2(C)[C@H]([C@H](OC(=O)c3ccccc3)[C@]3(O)C[C@H](OC(=O)[C@H](O)[C@@H](NC(=O)c4ccccc4)c4ccccc4)C(C)=C1C3(C)C)[C@]1(OC(C)=O)CO[C@@H]1C[C@@H]2O [Paclitaxel; Taxol] | 0.131 ± 0.0057 | 1.03 ± 0.01 | 0.466 ± 0.032 | 1.02 ± 0.011 | 0.0302 ± 0.0049 | 1.01 ± 0.01
5 | COC(=O)C1=C(C)NC(C)=C([N+](=O)[O-])C1c1ccccc1C(F)(F)F (racemic) | 0.99 ± 0.0072 | 0.942 ± 0.02 | 0.9753 ± 0.0031 | 0.9355 ± 0.00071 | 0.962 ± 0.01 | 0.947 ± 0.011
6 | CCC1=C[C@@H]2CN(C1)Cc1c([nH]c3ccccc13)[C@@](C(=O)OC)(c1cc3c(cc1OC)N(C)[C@H]1[C@@](O)(C(=O)OC)[C@H](OC(C)=O)[C@]4(CC)C=CCN5CC[C@]31[C@@H]54)C2 [Vinorelbine tartrate] | 0.327 ± 0.0017 | 0.35 ± 0.02 | 0.629 ± 0.017 | 0.683 ± 0.036 | 0.0577 ± 0.0028 | 0.0356 ± 0.0026
7 | CC[C@]1(O)C[C@@H]2CN(CCc3c([nH]c4ccccc34)[C@@](C(=O)OC)(c3cc4c(cc3OC)N(C)[C@H]3[C@@](O)(C(=O)OC)[C@H](OC(C)=O)[C@]5(CC)C=CCN6CC[C@]43[C@@H]65)C2)C1 [Vinblastine sulfate salt] | 0.361 ± 0.02 | 0.337 ± 0.021 | 0.795 ± 0.17 | 0.94 ± 0.023 | 0.0757 ± 0.0017 | 0.0495 ± 0.005
8 | CC[C@]1(O)C[C@@H]2CN(CCc3c([nH]c4ccccc34)[C@@](C(=O)OC)(c3cc4c(cc3OC)N(C)[C@H]3[C@@](O)(C(=O)OC)[C@H](OC(C)=O)[C@]5(CC)C=CCN6CC[C@]43[C@@H]65)C2)C1 [Vinblastine sulfate salt; Vinblastine sulfate] | 0.354 ± 0.019 | 1.023 ± 0.0058 | 0.621 ± 0.029 | 1.03 ± 0.027 | 0.0439 ± 0.00099 | 1.017 ± 0.0058
9 | C=CCN1CCc2c(cc(O)c(O)c2Br)[C@@H](c2ccccc2)C1 [R(+)-6-Bromo-APB hydrobromide] | 0.986 ± 0.017 | 1.01 | 0.989 ± 0.0095 | 1 ± 0.011 | 0.976 ± 0.011 | 0.9827 ± 0.0035
10 | Cc1cc(C)c(/C=C2\C(=O)Nc3ccccc32)[nH]1 | 1.06 ± 0.01 | 1.09 ± 0.015 | 1.07 ± 0.044 | 1.12 ± 0.017 | 1.03 | 1.03 ± 0.011
11 | COc1c/c(=C2\C=c3ccccc3=N2)[nH]/c1=C\c1[nH]c(C)cc1C [Obatoclax mesylate (GX15-070)] | 0.972 ± 0.014 | 0.42 ± 0.019 | 1 ± 0.0087 | 1.03 ± 0.015 | 0.564 ± 0.07 | 0.0292 ± 0.0041
12 | Cc1cc(C)c(/C=C2\C(=O)Nc3ccccc32)[nH]1 [Semaxanib (SU5416)] | 1.09 ± 0.011 | 1.15 ± 0.046 | 1.09 ± 0.011 | 1.11 ± 0.017 | 1.023 ± 0.0058 | 1.027 ± 0.0058
13 | O=C(O)CCC(NC(=O)c1ccccc1C(=O)O)C(=O)O [Phthalamoyl-L-glutamic acid trisodium] | 0.9933 ± 0.0031 | 1.06 ± 0.021 | 0.869 ± 0.23 | 1.03 ± 0.025 | 0.997 ± 0.0052 | 1.006 ± 0.0063
14 | CC(NC(=O)Cc1cc(F)cc(F)c1)C(=O)NC1C(=O)N(C)c2ccccc2-c2ccccc21 (stereo unspecified) | 0.977 ± 0.0072 | 0.998 ± 0.0035 | 0.983 ± 0.015 | 0.999 ± 0.019 | 0.9847 ± 0.0057 | 0.9813 ± 0.007
15 | COc1cc(=O)n(C)c2c(OCC(O)C(C)(C)O)cccc12 (stereo unspecified) [Foliosidine] | 1.005 ± 0.0081 | 0.99 ± 0.01 | 0.9877 ± 0.0067 | 0.981 ± 0.012 | 0.998 ± 0.011 | 0.9963 ± 0.0021
16 | O=C(CCCCCCC(=O)Nc1ccccc1)NO [Vorinostat (SAHA, MK0683)] | 0.94 ± 0.017 | 0.585 ± 0.025 | 0.959 ± 0.0017 | 0.955 ± 0.048 | 1.003 ± 0.0058 | 0.0617 ± 0.0036
17 | O=C(CCCCCCC(=O)Nc1ccccc1)NO | 0.959 ± 0.016 | 0.569 ± 0.04 | 0.978 ± 0.013 | 0.912 ± 0.015 | 0.969 ± 0.011 | 0.075 ± 0.0018
18 | O=C(CCCCCCC(=O)Nc1ccccc1)NO [Vorinostat; SAHA] | 0.928 ± 0.018 | 1.04 ± 0.04 | 0.95 ± 0.0036 | 1.02 | 0.995 ± 0.015 | 0.9983 ± 0.0029
19 | CC(C)(C)OC(=O)Nc1ccc(-c2cc(C(=O)NCCCCCCC(=O)NO)no2)cc1 | 0.9572 ± 0.0081 | 0.244 ± 0.23 | 0.991 ± 0.025 | 0.677 ± 0.31 | 0.806 ± 0.15 | 0.0189 ± 0.02
20 | N=C(N)NCCC[C@H](N)C(=O)O [L-Arginine] | 1 ± 0.018 | 0.997 ± 0.0027 | 0.994 ± 0.0066 | 1 ± 0.011 | 0.986 ± 0.0085 | 1.001 ± 0.0081
21 | CC1(C)CNc2cc(NC(=O)c3cccnc3NCc3ccncc3)ccc21 [Motesanib Diphosphate] | 1.02 ± 0.011 | 1 ± 0.031 | 1 ± 0.012 | 0.992 ± 0.026 | 1.001 ± 0.0076 | 1.002 ± 0.0076
22 | O=C1NC(=O)C(=Cc2ccc(-c3ccc(F)cc3)o2)S1 (stereo in doubt) | 1 ± 0.018 | 1 ± 0.014 | 0.996 ± 0.013 | 1.01 | 0.991 ± 0.0027 | 0.9913 ± 0.0083
23 | O=c1[nH]c(=O)n([C@H]2C[C@H](O)[C@@H](CO)O2)cc1/C=C/Br [(E)-5-(2-Bromovinyl)-2'-deoxyuridine] | 1.013 ± 0.0058 | 1.01 ± 0.01 | 1.003 ± 0.0061 | 1.015 ± 0.0071 | 0.9783 ± 0.0055 | 0.9897 ± 0.0049
24 | C[C@@H](NC(=O)/C(C#N)=C/c1ccc(O)c(O)c1)c1ccccc1 [Tyrphostin AG 527] | 1.013 ± 0.0058 | 0.9963 ± 0.0038 | 0.879 ± 0.22 | 0.999 ± 0.011 | 1.003 ± 0.0058 | 1.003 ± 0.0061
25 | CCC[C@H](NC(=O)/C(C#N)=C/c1cccc(Br)n1)c1ccccc1 | 1.017 ± 0.0058 | 0.726 ± 0.1 | 1.02 ± 0.01 | 1.09 ± 0.025 | 0.996 ± 0.0046 | 0.339 ± 0.026
26 | C[C@H](NC(=O)/C(C#N)=C/c1cccc(Br)n1)c1ccccc1 | 1.01 ± 0.012 | 1.06 ± 0.032 | 1.02 ± 0.017 | 1.048 ± 0.0075 | 0.9985 ± 0.0098 | 0.0147 ± 0.011
